Compounds with a hit are over-represented: about 0.79% of the library has one in this group of screens.
HDAC3 inh: blocks human histone deacetylase 3 | O15379 | recombinant HDAC3, fluorogenic peptide/trypsin coupled, fluorescence | inhibition, % at 8.3 µM | hit rate 0.15% among 320,000 | AID 2718; in the data active = inhibition above about 26%, passing the limit was not always enough
Target sequence (O15379 whole entry, looked up): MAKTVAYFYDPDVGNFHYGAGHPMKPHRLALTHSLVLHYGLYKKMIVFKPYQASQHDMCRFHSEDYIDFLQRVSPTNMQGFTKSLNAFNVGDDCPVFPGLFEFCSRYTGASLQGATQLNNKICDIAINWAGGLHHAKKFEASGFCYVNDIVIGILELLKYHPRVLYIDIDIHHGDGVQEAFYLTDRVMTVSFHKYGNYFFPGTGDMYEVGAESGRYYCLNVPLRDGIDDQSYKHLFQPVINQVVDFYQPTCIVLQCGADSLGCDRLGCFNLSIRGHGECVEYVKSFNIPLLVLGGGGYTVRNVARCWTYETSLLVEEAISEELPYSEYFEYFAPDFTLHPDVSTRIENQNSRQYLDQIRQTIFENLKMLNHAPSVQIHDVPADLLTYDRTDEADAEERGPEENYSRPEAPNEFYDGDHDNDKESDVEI
LANA-H2A inh: blocks KSHV LANA binding to histone H2A/H2B; cell-free LANA-H2A/H2B peptide, fluorescence polarization; inhibition, % (concentration not given with the values); hit rate 0.6% among 320,000; AID 2629; in the data active = inhibition mostly above about 10%, no sharp cut-off; inactive = mostly below about 6.7%
iPSC survival up: increases survival of single human iPS cells; hiPSC single-cell survival, ATPlite luminescence; 100% = ROCK inhibitor wells, 0% = DMSO; survival enhancement, % at 20 µM; hit rate 0.044% among 360,000; AID 602274; in the data active = survival enhancement above about 18%;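 also: cells exposed to compounds for 16 hours before the ATP read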
DAGLB inh: diacylglycerol lipase beta (human) inhibition; inhibition, % at 5.17 µM; hit rate 0.059% among 340,000; AID 504411; HEK293T DAGLB membrane lysate, EnzChek fluorogenic substrate; Q8NCG7; in the data active = inhibition above about 34%;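 also: 0% = enzyme with vehicle and 100% = wells lacking enzyme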
* hit, by the source's call; / = not tested or not shown; + = active, no number; ! = not confirmed by another sample.

SMILES	HDAC3 inh	LANA-H2A inh	iPSC survival up	DAGLB inh
O=C(N/N=C/c1coc2ccc(Cl)cc2c1=O)c1ccc(O)cc1	96.9*	-1.2	-0.3	0.7
O=C(NO)c1ccc(OC(F)F)cc1	72.5*	5.7	-1.1	0.6
COCCNC(=S)N1CCN(c2nc(-c3ccc(Cl)cc3)cs2)CC1	-3.7	-3.4	-0.3	-5.7
CC(C(=O)N1CCc2ccccc21)N1CCN(S(=O)(=O)c2ccc3c(c2)OCCCO3)CC1 (stereo unspecified)	/	/	3.1	-7.8
CCOC(=O)c1cc(-c2ccccc2)sc1NC(=O)CSc1nnc(N)s1	3.5	+	-0.5	-5.8
CCOc1ncccc1C(=O)Nc1cc(S(=O)(=O)N2CCCCCC2)ccc1OC	/	/	0.6	1.2
CC1(C(=O)NCc2ccc3c(c2)OCO3)CCN1C(=O)C1(c2ccc(Cl)cc2)CC1 (stereo unspecified)	/	/	5.3	/
CCOc1ccc(C(=O)NNC(=O)C2CC(=O)N(c3ccc(C)cc3)C2)cc1 (stereo unspecified)	2.2	-5.6	0.1	3.2
CCOc1cc(/C=C2\CCCc3c2nc2ccccc2c3C(=O)O)ccc1OC	3.6	85.3*	-0.2	-1.5
COc1ccc(OC)c(/C=C2\N=C(c3ccccc3)OC2=O)c1	-2.0	41.9*	-0.9	-2.4
CCC(=O)c1cn([C@@H](CCC(OC)OC)CC(=O)OC(C)(C)C)cc1CC	-0.3	2.2	-1.9	0.1
O=C(N/N=C/c1coc2ccc(Cl)cc2c1=O)c1ccncc1	8.1	4.3	0.3	-0.9
Clc1ccc(-c2ccnc(-n3cccc3)n2)s1	18.9	29.6*	-0.6	-6.0
O=C(N/N=C/c1ccc(OC(F)F)cc1)c1ccc(Br)cc1	1.4	-0.8	4.0	2.2
COc1ccc(NC(=O)C2OC3OC(C)(C)OC3C3OC(C)(C)OC23)cc1 (stereo unspecified)	-0.4	27.5*	-2.2	3.5
CCC(C(=O)NC1CCCCC1)n1nc(C)c2c(C)n(-c3ccccc3)nc2c1=O (stereo unspecified)	-1.6	0.6	-0.1	0.2
CC(=O)Nc1ccc(C2=NNC(=Nc3cccc(S(=O)(=O)N(C)C)c3)SC2)cc1	-1.1	-1.9	-2.1	-13.9
NCCc1cnc[nH]1	-3.3	21.8*!	1.4	0.2
COc1ccccc1CNC(=O)c1cnc2ccccn2c1=O	11.2	1.3	-0.7	-3.0
CCOc1ccccc1NC(=O)C1CCCN(S(=O)(=O)c2ccc(-n3cnnn3)cc2)C1 (stereo unspecified)	-10.2	-2.2	-0.5	-1.7
COc1cc2c(cc1OC)C(c1cc(Br)ccc1F)N(C(=O)CCl)CC2 (stereo unspecified)	9.5	-2.3	20.6*	3.5
COc1ccc(CN2C(=O)C(CC(=O)NCCN3CCOCC3)CC(C(=O)N3CCOCC3)=C2C)cc1 (stereo unspecified)	/	/	-3.2	1.1
COc1ccc([N+](=O)[O-])cc1NC(=O)C(C)OC(=O)CC1CCCC1 (stereo unspecified)	4.8	-5.7	0.2	-5.0
COCCNC(=S)N1CCN(c2nc(-c3ccc(F)cc3)cs2)CC1	3.3	18.4*	0.1	-3.4
O=C(NCc1cccs1)c1cnc2ccccn2c1=O	0.7	9.8*	2.1	0.8
SMILES	HDAC3 inh	LANA-H2A inh	iPSC survival up	DAGLB inh
CCOc1ccccc1Nc1nnc(SCC(=O)NC(=O)c2cccn2C)s1	1.0	16.1*	0.0	4.8
CCOC(=O)c1c(C)nc2sc3c(c2c1-c1ccc(OC)cc1)NC(c1ccccc1)NC3=O (stereo unspecified)	-3.1	-3.7	25.8*	1.5
CSc1sc(-c2n[nH]c(=S)n2C)c2c1C=CCC2	34.4*	0.8	-0.1	2.4
NC(=O)COc1ccc(C2c3c(oc4ccccc4c3=O)C(=O)N2CC2CCCO2)cc1 (stereo unspecified)	-1.0	197.5*	5.0	0.5
Cc1ccc2nc3n(c(=O)c2c1)-c1ncccc1C(=O)NC3Cc1ccc(O)cc1 (stereo unspecified)	/	/	1.2	-2.1
COc1cc2c(cc1OC)C(C)=NC1(CCCCC1)C2	/	8.0*	-0.3	1.3
Cc1ccc(NC(=O)CN(C)C(=O)c2ccc(NS(=O)(=O)c3ccc4[nH]c(=O)[nH]c4c3)cc2)cc1	3.0	29.4*	2.6	1.2
CC(=O)N1c2ccc(S(=O)(=O)NCCC(=O)Nc3ccc(OC(F)(F)F)cc3)cc2CC1C (stereo unspecified)	7.6	2.6	2.6	-0.4
CCNC(=O)C1CC(=O)N(Cc2ccc3c(c2)OCO3)C(=Nc2ccc(OCC)cc2)S1 (stereo unspecified)	-2.8	63.4*	-1.2	-1.6
O=C(Nc1ccccn1)C(F)(F)C(F)(F)C(F)(F)C(F)(F)C(=O)Nc1ccccn1	/	/	-0.1	0.6
COc1ccc(/C=C2\C(=O)ON=C2c2ccccc2)cc1	5.2	8.9	0.7	0.0
COc1ccc(S(=O)(=O)N2CCN(C(=O)c3ccccc3Cc3ccccc3)CC2)cc1OC	/	/	-0.7	-3.9
CCOc1ccc(CC(=O)Nc2nccs2)cc1OCC	1.7	20.7*	0.1	-1.5
